Among the data in PubChem BioAssay (NCI) are growth values, retold here.

Compounds without any hit were thinned out: in the full panel of roughly 83,000, 20% have a hit.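 Activity criterion: percent growth below 10, measured after cells in 96-well plates were exposed to a single compound concentration for 48 hours.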 Active and inactive are the calls of the source.

This assay concerns MCF7 breast. Description: NCI-60 one-dose screen, 48 h (100 = growth as untreated, 0 = no growth, -100 = all killed). Conditions: 10 µM unless noted.
In the case of `CCCCn1cc(C(=O)/C(C#N)=C/c2cc3ccccc3nc2Cl)c2cc(OC)ccc21`, the growth was 72% (inactive).

Take `CCCCNCCc1ccccn1`: the growth is 92.1% (inactive).

For `CC(=O)C1C(=O)N(C)C(=O)N(C)C1=O`, the growth was 99.7% (inactive).

For `CC1(C)N=C(N)N=C(N)N1c1cccc(C(=O)Nc2cccc(S(=O)(=O)F)c2)c1`, the growth is 95.5% (inactive).

In the case of `C[C@]12CC[C@@H]3C4=C(CC[C@H]3[C@@H]1CC[C@@H]2O)CC(=O)CC4`, the growth is 118% (inactive).

Take `Oc1ccccc1OB(Oc1ccccc1O)N(CCCl)CCCl`: the growth was 88.2% (inactive).

Take `NC(Cc1ccc2c(c1)OCO2)c1ccc2c(c1)OCO2` (stereo not drawn): the growth was 89.2% (inactive).

Regarding `COc1ccc(-c2ccc(OC)c(OC)c2OC)cc1`, the growth is 19.3% (inactive).

For `CC1(C)N=C(N)N=C(N)N1c1ccc(CCCCc2ccc(S(=O)(=O)F)cc2)c(Cl)c1`, the growth is -0.0775% (active).

For `COc1ccc(C2=NN(c3ccccc3)C(c3sc(N(CCCl)CCCl)nc3Cl)C2)cc1` (stereo not drawn), the growth was 87.3% (inactive).

Regarding `N#CC1c2ccccc2C=CN1C(=O)c1ccc(N(CCCl)CCCl)cc1` (stereo not drawn), the growth is 83.5% (inactive).

`CSc1ccccc1NP1(=O)OCC(C)([N+](=O)[O-])CO1` (stereo not drawn): the growth was 98.1% (inactive).

In the case of `Cc1ccc(N)cc1[As]=[As]c1cc(N)ccc1C` (stereo not drawn), the growth is -74.9% (active).

`C/C(=N/OC(=O)N(C)C)c1cc(Cl)ccc1Cl`: the growth is 97.8% (inactive).

For the molecule `CCC(C)[C@H]1O[C@]2(C=C[C@@H]1C)C[C@@H]1C[C@@H](C/C=C(\C)[C@@H](OC3C[C@H](OC)C(O[C@H]4C[C@H](OC)[C@@H](O)[C@H](C)O4)[C@H](C)O3)[C@@H](C)/C=C/C=C3\CO[C@@H]4[C@H](O)C(C)=C[C@@H](C(=O)O1)[C@]34O)O2` (stereo partly drawn), the growth is 10.4% (inactive).

As for `CC1(C)N=C(N)N=C(N)N1c1ccc(CCCCc2ccc(S(=O)(=O)F)cc2)cc1`, the growth is 2.82% (active).

For the molecule `Cc1ccc(C(=O)C2CN(C)CCC2(O)c2ccc(C)cc2)cc1` (stereo not drawn), the growth is 98.1% (inactive).

`O=S(=O)(O)c1ccc(-c2ccc([As](=O)(O)O)cc2)cc1`: the growth is 103% (inactive).

In the case of `O=C1NC(=O)C(CN2C(=O)C3(c4ccccc42)[C@H](Cl)C(=O)N3c2ccccc2)C(=O)N1` (stereo partly drawn), the growth is 18.4% (inactive).

As to `O=[N+]([O-])c1cc([N+](=O)[O-])c(Cl)c(Cl)c1Cl`, the growth is 2.17% (active).

In the case of `C=CCC1(CC)C(=O)NC(=S)NC1=O`, the growth is 103% (inactive).

Take `C/C(=N/OC(=O)N(C)C)c1ccc(Cl)cc1Cl`: the growth was 95% (inactive).

For `CCC[CH2][Sn]([CH2]CCC)([CH2]CCC)[O]C(=O)CC`, the growth was -82.1% (active).

Consider `O=C(NCc1ccc([N+](=O)[O-])cc1)Nc1ccc(S(=O)(=O)F)cc1`, for which the growth was 83.7% (inactive).

Consider `n1nc(-c2nonc2-c2nn[nH]n2)n[nH]1`, for which the growth is 101% (inactive).

As for `CNC(=O)Oc1ccccc1-c1ccccc1`, the growth was 106% (inactive).

Take `CC1(C)N=C(N)N=C(N)N1c1ccc(OCCCCOc2ccc(S(=O)(=O)F)cc2)c(Cl)c1`: the growth is 9.19% (active).

Turning to `CCCCOC(=O)c1ccccc1C(=O)O.CCCCOC(=O)c1ccccc1C(=O)O.[Cu+2]`, the growth was 98.3% (inactive).

Consider `O=[N+]([O-])c1ccc2cnn(CSP(=S)(c3ccccc3)c3ccccc3)c2c1`, for which the growth was 26.8% (inactive).

Regarding `NC(=O)C(Cl)Cl`, the growth was 92.8% (inactive).

Take `CCN(CC)c1ccc(C=C2C(=O)NC(=S)NC2=O)cc1`: the growth was 60.3% (inactive).

As for `Clc1ccc(SSC(Cl)(Cl)Cl)cc1`, the growth was 108% (inactive).

With `[O]=[Sn]([CH]1CCCCC1)[CH]1CCCCC1`, the growth is -88% (active).

With `ClCCN(CCCl)c1nc(Cl)c(C2CC(c3ccccc3)=NN2c2ccccc2)s1` (stereo not drawn), the growth is 91.6% (inactive).

Turning to `CC(=O)C1CCC2C3CC=C4CC(OC(=O)Cc5ccc(N(CCCl)CCCl)cc5)CCC4(C)C3CCC12C` (stereo not drawn), the growth is 106% (inactive).

Consider `Cc1ccccc1O`, for which the growth was 119% (inactive).

Turning to `O=[N+]([O-])c1ccccc1N1CCNCC1`, the growth is 105% (inactive).

Take `CC(=O)Nc1ccc(C=C2C(=O)NC(=O)NC2=O)cc1`: the growth was 94% (inactive).
